HepG2 viability: qHTS for Inhibitors of TGF-b: Cytotox Counterscreen; HepG2 CAGA-GFP viability, ATP luminescence, 18 h; Potency, µM (highest dose often 46.1 µM), inactives show at the top dose activity change, negative = cytotoxicity, actives largely listed as cytotoxic; hit rate 0.76% among 410,000; AID 588856, 2011
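HepG2 CAGA-GFP cells (1000/well, DMEM with 1% FBS) received compound, then TGF-beta at 500 pg/mL final, and were incubated 18 hours at 37 degrees C. Viability was read by CellTiter-Glo luminescence. Media-only wells were set as complete cell-killing and DMSO as no toxicity.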
ATXN2 expr inh: Primary qHTS for Inhibitors of ATXN expression; AID 1745845, 2022; HEK-293 ATXN2-luciferase reporter, luminescence, 24 h; hit rate 0.72% among 360,000; Potency, µM (highest dose often 57 µM), without a hit: top-dose activity change, negative = inhibition, hits mostly inhibitors; further: on the % scale 0 is the no-effect control and ±100 the full control effect; nearly all actives have a fitted effect of over 55% in size
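qHTS (up to 57 uM final) was run with 24 h compound exposure of reporter cells at 37 °C. Each well was multiplexed: SteadyGlo luminescence measured ATXN2-luciferase expression after a fluorogenic Gly-Phe-AFC viability readout (25 uM final).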
TGFb inhibitor: qHTS for Inhibitors of TGF-b; Potency, µM (titrated, usually from 46.1 µM), without a hit: top-dose activity, negative = inhibition, hits mostly inhibitors; HepG2 CAGA-GFP TGF-b/SMAD3 reporter, GFP fluorescence, 18 h; TGF-beta stimulated, 500 pg/mL final; hit rate 1.2% among 410,000; further: on the % scale 0 is the no-effect control and ±100 the full control effect; nearly all actives have a fitted effect of over 65% in size
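TGF-beta reporter screen: HEPG2 CAGA-GFP, 1% FBS, 500 pg/mL TGF-beta final, 18 h; per-cell GFP summed per well; curves fitted and categorized by class.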
Gal4-VP16 FLuc: VP16 counterscreen qHTS for inhibitors of ROR gamma transcriptional activity | Drosophila S2 Gal4-VP16 UAS-luciferase, luminescence, 20 h | Potency, µM (top dose mostly 53.6 µM), inactives show at the top dose activity, negative = inhibition, actives largely listed as inhibitors | hit rate 3.5% among 310,000 | AID 2546, 2010;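 further: Gal4-VP16 expression switched on by copper sulfate through the metallothionein promoter; on the % scale 0 is the no-effect control and ±100 the full control effect; nearly all actives have a fitted effect of over 50% in size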
ATXN viability: Viability Counterscreen for Primary qHTS for Inhibitors of ATXN expression | hit rate 0.49% among 400,000 | S2 cells (HEK-293 line with an ATXN2-luciferase reporter) viability, CellTiter-Fluor protease fluorescence, 24 h | Potency, µM (doses to about 56.7 µM), actives largely listed as cytotoxic; further: nearly all actives have a fitted effect of over 40% in size
RORg inh: qHTS for inhibitors of ROR gamma transcriptional activity; Nuclear receptor ROR-gamma (Mus musculus), P51450; Drosophila S2 Gal4-RORgamma UAS-luciferase reporter, 20 h; Potency, µM (highest dose often 53.6 µM), inactives show at the top dose activity change, negative = inhibition, actives largely listed as inhibitors; hit rate 5.4% among 310,000; AID 2551, 2010; further: on the % scale 0 is the no-effect control and ±100 the full control effect; nearly all actives have a fitted effect of over 60% in size
Target sequence (P51450 whole entry, looked up, the tested form may be a part): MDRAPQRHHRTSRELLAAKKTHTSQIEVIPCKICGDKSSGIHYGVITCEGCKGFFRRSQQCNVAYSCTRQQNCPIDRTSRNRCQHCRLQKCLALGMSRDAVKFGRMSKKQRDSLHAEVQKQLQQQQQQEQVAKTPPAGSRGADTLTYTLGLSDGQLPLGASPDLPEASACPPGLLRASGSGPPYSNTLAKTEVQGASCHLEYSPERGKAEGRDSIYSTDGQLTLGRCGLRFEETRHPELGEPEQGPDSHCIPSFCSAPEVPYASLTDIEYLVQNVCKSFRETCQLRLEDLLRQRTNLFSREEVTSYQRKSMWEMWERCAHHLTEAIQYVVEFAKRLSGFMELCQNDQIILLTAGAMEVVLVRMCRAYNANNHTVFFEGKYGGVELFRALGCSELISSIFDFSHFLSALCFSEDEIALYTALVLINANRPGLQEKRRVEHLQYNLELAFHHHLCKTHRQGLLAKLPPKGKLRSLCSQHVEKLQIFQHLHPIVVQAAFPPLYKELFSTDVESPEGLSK
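Using a luciferase readout, inhibitors were identified by reduced reporter activity in Drosophila cells coexpressing a copper-inducible Gal4–ROR gamma fusion and UAS-driven Photinus luciferase, incubated 20 hr after 700 uM copper sulfate.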
The depositor's hits bear a star; i = inactive; ? = inconclusive; . = no result given; [ ] = dose if it differs, or a comment. An excerpt weighted towards active compounds, which were near 6.1% of everything screened. The call rests on the fitted dose curve; in most records, active means well fitted curve in the direction sought with a large enough effect; inconclusive means small, poorly fitted or top-dose-only effect, or another doubt; inactive means no such curve, though single readings can be large; an effect the other way counts as inactive or inconclusive. Potency means the concentration at half of the fitted maximal effect.

SMILES | HepG2 viability | ATXN2 expr inh | TGFb inhibitor | Gal4-VP16 FLuc | ATXN viability | RORg inh
C/C=C1\[C@H]2C=C(C)C[C@]1(N)c1ccc(=O)[nH]c1C2 | . | 15% | . | . | i | .
NS(=O)(=O)c1ccc(NC(=S)NC(=O)/C=C/c2ccco2)cc1 | -21% | 4% | -23% | -5% | i | 10%[10 µM]
COc1cc(/C=N\NC(=O)c2ccc(-c3ccccc3)cc2)cc(OC)c1O | -35% | -19% | -34% | ? | i | ?
CCOc1ccc(-n2c(O)c(/C=N/NC(=O)C3COc4ccccc4O3)c3ccccc3c2=O)cc1 (centres undefined) | -42% | ? | ? | 4.5µM* | i | 3.2µM*
Fc1ccc(-c2csc(NC(=S)Nc3ccccc3)n2)cc1 | -25% | -12% | -17% | 3.2µM* | i | 0.89µM*
O=C(O)CC1NCCc2ccccc21 (centres undefined) | 1% | -2% | 5% | 0% | i | 2%
CC(C)(C)c1ccc(C(=O)NNc2cc(N3CCCCC3)nc(N3CCCCC3)n2)cc1 | -36% | -18% | -2% | -9% | i | -93%
S=C(NNc1nc(Nc2ccccc2)nc(N2CCCCC2)n1)NC1CCCCC1 | 3% | -31% | ? | 13µM* | i | 4.5µM*
Cc1cc(-n2c(C)cc(C(=O)CCl)c2C)no1 | 11µM* | 15%[11.3 µM] | 8.9µM* | ? | ? | 6.3µM*
N/C(=N\OC(=O)c1cc(Cl)ccc1Cl)c1ccccn1 | -62% | ? | -13% | 14µM* | i | -87%
Cc1cnc(C)c(Nc2nc(C(N)Cc3ccc(Cl)cc3)cs2)n1 (centres undefined) | -106% | ? | 18µM* | . | i | .
CN(C)c1ccc(/C=C/c2c[n+](C)cc3ccccc23)cc1 | -25% | . | 13µM* | . | . | .
Cc1ccc(C(=O)O/N=C(\N)c2ccccn2)cc1C | -32% | ? | -6% | 11µM* | ? | 8.9µM*
N=C(N1CCCc2ccccc21)N1CCCc2ccccc21 | -1% | -32% | 2% | . | i | .
N#C/C(=C\c1ccc(N2CCOCC2)c([N+](=O)[O-])c1)c1nc2ccccc2[nH]1 | -2% | 15% | 8% | ? | i | ?
O=C(NCCNC(=O)c1cc(OCC(F)(F)F)ccc1OCC(F)(F)F)Nc1cccc(C(F)(F)F)c1 | -41% | -23% | ? | -30% | i | ?
CCOC(=O)c1ccc(NC(=S)N2CCSC2c2ccc(OC)cc2)cc1 (centres undefined) | 5% | 18% | 23% | ? | i | ?
Cc1oc(-c2cccc(Cl)c2)nc1CSCC(=O)O | -24% | ? | -26% | 5µM* | i | 10µM*
COc1ccc(CCNC(=S)N2CCC(C(=O)c3ccc(F)cc3)CC2)cc1OC | -36% | . | 11µM* | -13% | i | 21%
CCN(CC)c1ccc(/C=N/Nc2nc(C)cc(=O)[nH]2)c(O)c1 | -31% | ? | ? | 3.2µM* | ? | 5µM*
O=c1[nH]n(-c2cccc3cccnc23)c(=O)c2ccccc12 | -5% | 0% | 2% | -13% | i | -87%
CCCC[C@@H]1CNC(=S)N1CCCC | -6% | ? | ? | 7.9µM* | ? | 2.8µM*
COCCCn1c(C23CC4CC(CC(C4)C2)C3)n[nH]c1=S | -29% | . | -4% | 6.3µM* | i | 5µM*
Cc1cccc(-c2noc(-c3cccnc3NCc3ccccc3Cl)n2)c1 | 1% | 39% | -6% | . | i | .
OC(C1=C/C(=C\c2ccncc2)c2ccccc21)c1ccncc1 (centres undefined) | -37% | . | ? | . | . | .
SMILES | HepG2 viability | ATXN2 expr inh | TGFb inhibitor | Gal4-VP16 FLuc | ATXN viability | RORg inh
O=C(CC(=O)Nc1nc(C23CC4CC(CC(C4)C2)C3)cs1)NCCO | 9% | 0% | -23% | 3% | i | -2%
O=C(Nc1cc(C(=O)NC2CCOCC2)c2c(c1)ncn2C1CCCC1)c1ccccc1 | . | . | . | . | i | .
CC1CCN(C(=S)NC(=O)C2CCCCC2)CC1 | 9% | 5% | -1% | ? | i | 13µM*
CCOC(=O)c1c(-c2ccccc2)oc2ccc(O)c(CN(C)C)c12 | -75% | -22% | -2% | -3% | ? | -22%
Cc1ccccc1CSc1nnc2[nH]c(=O)cc(-c3ccccc3)n12 | 0% | . | -6% | . | . | .
Cc1ccc([C@H]2C(C#N)=C(N)Oc3cc(C)oc(=O)c32)o1 | 2% | -27% | 4% | ? | i | -115%
Cc1ccc(N2CCN(C(=O)c3c(C)oc4ncnc(N5CCCCC5)c34)CC2)c(C)c1 | -34% | ? | ? | . | ? | .
CCN(C(=O)c1cc2c(s1)-c1ccccc1OC2)c1cc(Cl)ccc1OC | -19% | -20% | 8.9µM* | . | i | .
CCCCCC(O)(c1ccccc1)C(CN1CCOCC1)c1ccccc1 (centres undefined) | -24% | -23% | ? | ? | i | 30%
COc1ccccc1NC(=S)NCc1cccs1 | 0% | 1% | -3% | -27% | i | ?
N#CC[C@H](C1CCCC1)n1cc(-c2ncnc3[nH]ccc23)cn1 | . | 25% | . | . | . | .
CCOC(=O)Cc1c(C)nc2c(-c3ccccc3)c(-c3ccccc3)[nH]n2c1=O | -43% | -17% | -16% | ? | i | 13µM*
Cc1cc[n+](C2=C([O-])c3ccccc3C(=O)/C2=N\S(=O)(=O)c2cccs2)cc1C | -12% | -31% | -25% | 11µM* | i | 16µM*
O=C(O)c1ccc(NC2=C(Cl)C(=O)c3ccccc3C2=O)cc1 | -23% | 4.5µM* | ? | 5% | 10µM* | ?
CC1=NN(c2nc(-c3ccc(F)cc3)cs2)C(=O)C1 | -44% | 2% | ? | -8% | i | 13µM*
C=C(C)CNC(=S)N/N=C/c1c(F)cccc1F | -8% | -2% | -5% | 6.3µM* | i | 1.8µM*
COc1ccc(Cn2c(=S)[nH]c3cc(OC)c(OC)cc3c2=O)cc1 | -1% | 11% | 13% | ? | i | 3.5µM*
c1coc(-c2nc3cc4ccccc4cc3nc2-c2ccco2)c1 | -85% | . | ? | . | . | .
CO/N=C/c1ccc(N2CCN(C(=O)c3cccc(C(F)(F)F)c3)CC2)c([N+](=O)[O-])c1 | 2% | -23% | ? | ? | i | ?
COc1ccc(-c2csc(N3N=C(C)C(C)C3=O)n2)cc1 (centres undefined) | -23% | -7% | -16% | ? | ? | 8.9µM*
COc1cc(OC)cc(C(=O)N2CCN(C(=O)c3ccc(-c4ccccc4)cc3)CC2)c1 | -19% | -9% | ? | 7.1µM* | i | 1.1µM*
Cc1ccc(Nc2cc(C)c(C#N)c3nc4ccccc4n23)c(C)c1 | -3% | 2% | -5% | . | i | .
CCN1CCc2c(sc(NC(=O)CSc3ccccc3)c2-c2nc3ccccc3s2)C1 | -51% | . | 206% | . | . | .

Compound activity from PubChem.
